15 compounds from PubChem BioAssay can be followed below.

Calls of active or inactive are those of the source.

Experiment [1] is described as follows: compounds binding Alexa647 anti-His antibody – biochemical, small-molecule microarray, 635 nm fluorescence, artefact control for SMM control protein annotation, primary screen (AID 1128).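 Further: score merges feature fluorescence with signal-to-noise for each printed compound spot.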 The following applies: higher = more signal.
The test system of experiment [2] is Human papillomavirus type 1a E7 protein (residues 1-88). The experiment can be described thus: HPV1a E7 small-molecule binders, primary screen, biochemical, small-molecule microarray, residues 1-88, 635 nm (AID 1129). Conditions: small-molecule microarray binding, fluorescence 635 nm; higher = more signal.
Experiment [3] addresses Focal adhesion kinase 1 (Homo sapiens) (UniProt Q05397). The experiment can be described thus: PTK2 protein binding on printed compound slides – biochemical, small-molecule microarray, 635/667 nm fluorescence, BSA, DTT, primary screen (AID 1130).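 Further: composite of spot emission at 667 nm and signal to noise over triplicate slides.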 Conditions: 635 nm fluorescence, higher = more signal.
Experiment [4] deals with Fibrinogen (Alexa647-labelled). The experiment can be described thus: Alexa647-fibrinogen binding to printed small molecules – biochemical, small-molecule microarray, 635/667 nm fluorescence, artefact control for SMM control-protein annotation, profiling panel (AID 1131).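 Further: z-score merges 667 nm fluorescence with per-spot signal-to-noise over triplicate slides.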 Conditions: fibrinogen-A647 binding fluorescence, higher = more signal.
Experiment [5] concerns the target Follistatin (Homo sapiens) (UniProt P19883). In words: FST protein binding to printed compounds – biochemical, small-molecule microarray, 635/667 nm fluorescence, primary screen (AID 1132). The following applies: 635 nm fluorescence, higher = more signal.
The target in experiment [6] is Fibroblast growth factor 2 (Homo sapiens) (UniProt P09038). The experiment can be described thus: basic fibroblast growth factor binding to printed compounds – biochemical, small-molecule microarray, 635/667 nm fluorescence, primary screen (AID 1133). The following applies: FGF2, fluorescence 635/667, higher = more signal.
A short description of experiment [7]: JC-1 mitochondrial potential readout, lung cancer cells – cell-based, A549, JC-1 fluorescence, basal, 24 h, 100 nL, profiling panel (AID 1138).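 Further: A549 lung adenocarcinoma cells under basal conditions with no added stimulus; test concentration not given here.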 Conditions: higher = more signal.
Experiment [8] deals with Lefty1. In words: Lefty1 protein binding to printed compounds – biochemical, small-molecule microarray, 635/667 nm fluorescence, primary screen (AID 1139). The following applies: fluorescence 635/667, higher = more signal.
Experiment [9] has as its system wheat germ agglutinin (Triticum aestivum), Alexa647-labelled. In words: Alexa647-WGA lectin binding to printed small molecules – biochemical, small-molecule microarray, 635/667 nm fluorescence, artefact control for SMM control-protein annotation, profiling panel (AID 1140).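 Further: score merges 667 nm feature emission with signal to noise over triplicate slides.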 The following applies: WGA-A647 binding, 635 nm fluorescence, higher = more signal.
For experiment [10], the target named is Luciferin 4-monooxygenase (Photinus pyralis) (UniProt P08659). The experiment can be described thus: inhibition of purified Photinus pyralis luciferase – biochemical, luminescence, purified enzyme, 2006 set, primary screen (AID 1141).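 Further: cell-free assay with purified firefly luciferase at 100 ng per well in PBS; test concentration not given here.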 Conditions: purified firefly luciferase, SteadyGlo luminescence, 30 min; higher = more signal, called active from +8 up or from −8 down.
Luciferin 4-monooxygenase (Photinus pyralis), sequence (P08659 whole entry, looked up): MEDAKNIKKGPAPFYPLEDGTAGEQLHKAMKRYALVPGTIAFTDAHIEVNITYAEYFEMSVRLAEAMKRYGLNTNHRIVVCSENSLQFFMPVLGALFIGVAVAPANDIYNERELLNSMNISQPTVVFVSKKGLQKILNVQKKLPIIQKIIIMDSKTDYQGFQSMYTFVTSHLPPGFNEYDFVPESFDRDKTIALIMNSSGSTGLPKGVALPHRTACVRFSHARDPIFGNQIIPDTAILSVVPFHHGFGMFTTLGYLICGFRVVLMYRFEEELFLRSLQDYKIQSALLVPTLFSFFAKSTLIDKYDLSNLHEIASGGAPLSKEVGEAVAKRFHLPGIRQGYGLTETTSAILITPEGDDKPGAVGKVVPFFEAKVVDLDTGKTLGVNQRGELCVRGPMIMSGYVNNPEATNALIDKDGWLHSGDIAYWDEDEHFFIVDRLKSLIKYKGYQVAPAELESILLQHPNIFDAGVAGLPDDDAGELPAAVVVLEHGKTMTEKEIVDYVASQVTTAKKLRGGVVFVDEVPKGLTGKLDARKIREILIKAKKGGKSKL

Fibroblast growth factor 2 (Homo sapiens), sequence (P09038 whole entry, looked up): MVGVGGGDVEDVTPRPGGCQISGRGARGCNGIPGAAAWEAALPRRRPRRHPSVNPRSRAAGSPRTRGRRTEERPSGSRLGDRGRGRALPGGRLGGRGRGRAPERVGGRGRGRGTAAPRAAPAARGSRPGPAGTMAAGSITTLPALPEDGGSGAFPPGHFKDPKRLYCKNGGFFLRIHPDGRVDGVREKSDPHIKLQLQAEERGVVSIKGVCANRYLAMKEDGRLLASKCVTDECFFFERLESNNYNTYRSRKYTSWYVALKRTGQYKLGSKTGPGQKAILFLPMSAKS
Focal adhesion kinase 1 (Homo sapiens), sequence (Q05397 whole entry, looked up): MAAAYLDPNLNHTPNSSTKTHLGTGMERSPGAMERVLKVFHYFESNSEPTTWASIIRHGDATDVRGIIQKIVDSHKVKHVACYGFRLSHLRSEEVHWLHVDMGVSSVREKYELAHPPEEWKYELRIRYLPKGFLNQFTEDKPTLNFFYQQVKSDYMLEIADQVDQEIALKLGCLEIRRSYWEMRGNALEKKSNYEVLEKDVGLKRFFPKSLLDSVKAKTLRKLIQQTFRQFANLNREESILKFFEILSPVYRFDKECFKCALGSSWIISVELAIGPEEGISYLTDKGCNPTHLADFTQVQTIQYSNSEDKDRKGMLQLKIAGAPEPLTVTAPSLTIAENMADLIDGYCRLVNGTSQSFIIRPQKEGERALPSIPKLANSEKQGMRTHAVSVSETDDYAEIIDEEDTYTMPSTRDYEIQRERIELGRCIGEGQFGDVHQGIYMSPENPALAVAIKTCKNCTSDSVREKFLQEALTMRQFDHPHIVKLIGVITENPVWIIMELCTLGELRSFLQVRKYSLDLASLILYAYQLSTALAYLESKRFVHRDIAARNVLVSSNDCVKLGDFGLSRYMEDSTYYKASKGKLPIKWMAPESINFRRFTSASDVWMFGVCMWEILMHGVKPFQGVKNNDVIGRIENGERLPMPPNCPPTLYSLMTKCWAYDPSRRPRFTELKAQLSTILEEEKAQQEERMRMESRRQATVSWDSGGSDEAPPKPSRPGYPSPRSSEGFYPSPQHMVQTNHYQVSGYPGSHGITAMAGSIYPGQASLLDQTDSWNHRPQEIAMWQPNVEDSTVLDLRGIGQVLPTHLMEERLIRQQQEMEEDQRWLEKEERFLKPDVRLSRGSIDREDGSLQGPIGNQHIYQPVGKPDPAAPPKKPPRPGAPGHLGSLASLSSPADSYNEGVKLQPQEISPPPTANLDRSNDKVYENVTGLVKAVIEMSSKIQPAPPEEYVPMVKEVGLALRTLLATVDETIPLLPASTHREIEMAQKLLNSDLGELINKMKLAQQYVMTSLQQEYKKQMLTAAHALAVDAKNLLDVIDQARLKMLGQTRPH
Follistatin (Homo sapiens), sequence (P19883 whole entry, looked up): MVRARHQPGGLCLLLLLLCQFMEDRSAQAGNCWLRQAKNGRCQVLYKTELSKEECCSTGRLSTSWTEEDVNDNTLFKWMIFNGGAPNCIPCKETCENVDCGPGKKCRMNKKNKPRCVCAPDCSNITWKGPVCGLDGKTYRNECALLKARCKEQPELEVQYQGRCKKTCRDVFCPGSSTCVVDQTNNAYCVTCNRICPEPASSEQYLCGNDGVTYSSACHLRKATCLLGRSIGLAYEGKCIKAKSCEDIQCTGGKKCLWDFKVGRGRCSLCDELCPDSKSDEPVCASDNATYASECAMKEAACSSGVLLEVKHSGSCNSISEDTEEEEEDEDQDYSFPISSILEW

`COCCCN1C(=O)[C@@]2(c3ccc([N+](=O)[O-])cc3)CC(=O)N(C3CCCCC3)[C@@H]2c2ccc(CO)cc21`: the composite z-score in experiment [1] is 0.245; in experiment [2] it was -0.62; in [3] it was -0.101; in experiment [4], -0.538; in experiment [5] it was 1.14; in [6] it was 0.594. Further, the composite z-score in experiment [8] is 0.655; in experiment [9], -0.0848. Besides, the z-score was -0.39 in experiment [7] and -0.302 (inactive) in [10].

As for `CCCC=C(CCC)[C@@H](NS(=O)(=O)c1cccs1)c1ccc(C(=O)OC)cc1`, the composite z-score in experiment [1] is 1.16; in experiment [2], 1.17; in [3], 0.496; in [4], 1.02; in [5], 0.825; in [6] it was -0.186. The results for the composite z-score in experiment [8] and in experiment [9] were -0.3 and 1.17, respectively. The z-score in [7] was -2.96; in [10], 0.917 (inactive).

Regarding `O=C1OCCC/C=C\[C@H]2OC34C=CCN(CCN5CCOCC5)C(=O)[C@H]3N(CCCO)C(=O)[C@@H]4C12` (stereo not given in full), the composite z-score is -0.851 in [1]; -0.786 in [2]; -0.253 in [3]; -1.16 in [4]; -0.803 in experiment [5]; -0.506 in experiment [6]. For the same compound, the composite z-score in experiment [8] is -0.483; in experiment [9], 0.023. Further, the z-score is -0.278 in [7] and 0.266 (inactive) in experiment [10].

Turning to `CCCC[C@H]1OB(O)C[C@H]2C1=C(COc1ccccc1)C[C@H]1C(=O)N(C)C(=O)[C@H]12`, the composite z-score in [1] is -0.0391; in experiment [2], 0.0417; in experiment [3] it was -0.281; in [4], -0.0052; in [5], 1.24; in experiment [6] it was 0.473. Also, the composite z-score in experiment [8] was determined as 0.576; in experiment [9] it was 0.0686. The results for the z-score in [7] and in experiment [10] were 0.284 and -0.718 (inactive), respectively.

With `CC(=O)n1cc(C(O)C2C=CC3C(=O)N(C)C(=O)C3N2Nc2ccccc2)c2ccccc21` (stereo not given), the composite z-score was 1.88 in experiment [1]; 1.11 in experiment [2]; 0.214 in experiment [3]; 0.898 in experiment [4]; 1.12 in experiment [5]; 0.607 in experiment [6]. Besides, the composite z-score in experiment [8] was found to be 0.859; in experiment [9], 0.809. Besides, the z-score in experiment [7] was -0.0732; in experiment [10], 0.376 (inactive).

Turning to `COCCCN1C(=O)[C@@]2(Cc3ccccc31)c1ccccc1C(=O)N(Cc1ccccc1C(F)(F)F)[C@H]2c1ccc(CO)cc1`, the composite z-score in [1] is -0.169; in [2], 0.439; in experiment [3], 0.521; in [4] it was -0.371; in [5], 1.26; in experiment [6], 1.14. In addition, the results for the composite z-score in [8] and in [9] were 0.469 and 0.101, respectively. The z-score in experiment [7] was 0.317; in experiment [10] it was -0.259 (inactive).

On to `C=CCN1C(=O)[C@]2(O[C@H](CCO)[C@@H]([Si](C)(C)c3ccc(OC)cc3)[C@@H]2C)c2cc(N3C(=O)c4cccc5cccc3c45)ccc21`, for which the composite z-score in experiment [1] came to 0.987; in [2], 0.98; in experiment [3], 1.05; in experiment [4], 0.541; in experiment [5] it was 0.644; in experiment [6], 0.65. Also, the composite z-score came out at 0.777 in [8] and 0.393 in experiment [9]. In addition, the figures for the z-score in experiment [7] and in [10] were -0.855 and -0.225 (inactive), respectively.

On to `CCCN1C(=O)[C@]2(CCS(=O)(=O)c3ccccc3)N=C(c3ccc(OCCCO)cc3)O[C@@H]2c2ccccc21`, for which the composite z-score was 1.02 in experiment [1]; 1.21 in experiment [2]; 0.554 in experiment [3]; 0.967 in [4]; 0.958 in [5]; 0.408 in experiment [6]. Moreover, the composite z-score in experiment [8] was 0.576; in experiment [9] it was 0.737. The z-score in experiment [7] is 0.535; in [10] it was 0.54 (inactive).

As to `CCCCN1CC=CC23O[C@@H]4/C=C\CCC(C)OC(=O)C4[C@H]2C(=O)N(CCCCCO)[C@@H]3C1=O` (stereo not given in full), the composite z-score in experiment [1] was -0.383; in [2], -0.69; in experiment [3], -0.883; in experiment [4] it was -0.773; in experiment [5], -1.13; in [6], -0.781. Also, the figures for the composite z-score in [8] and in experiment [9] were -0.234 and -0.245, respectively. Besides, the results for the z-score in experiment [7] and in [10] were -0.175 and 0.762 (inactive), respectively.

In the case of `CC(C)C[C@H]1NC(=O)[C@@]23C(=O)N[C@@H](Cc4ccccc4)C2[C@H](C)[C@@]2(C)O[C@H]2C3/C=C/C/C=C\CNC(=O)[C@H](Cc2ccccc2)NC1=O` (stereo not given in full), the composite z-score is 0.218 in experiment [1]; 0.45 in [2]; -0.291 in [3]; 0.183 in experiment [4]; 1.01 in experiment [5]; 0.717 in [6]. Further, the composite z-score in [8] is 1.24; in [9], -0.204. Also, the z-score was 0.156 in experiment [7] and -3.01 (inactive) in experiment [10].

For `CN1C(=O)C2C=CC(C(O)c3ccc(-c4ccccc4)s3)N(N(c3ccccc3)c3ccccc3)C2C1=O` (stereo not given), the composite z-score in [1] is 0.0993; in experiment [2] it was 0.628; in [3], 0.162; in [4], 0.528; in [5] it was 1.14; in experiment [6] it was -0.314. The composite z-score in [8] is -0.119; in [9], 1.08. Further, the figures for the z-score in experiment [7] and in experiment [10] were 0.767 and -0.377 (inactive), respectively.

For `COc1ccc(C(O)C2C=CC3C(=O)N(C)C(=O)C3N2N2CCCCC2)c2ccccc12` (stereo not given), the composite z-score in [1] was 1.4; in experiment [2], 1.26; in experiment [3], 0.921; in experiment [4], 1; in experiment [5] it was 0.829; in [6] it was -0.372. Also, the composite z-score in experiment [8] was determined as 0.174; in [9], 1.27. Moreover, the z-score is -0.364 in [7] and -0.129 (inactive) in experiment [10].

In the case of `C=CCOC(=O)[C@H]1[C@@H]2C(=O)O[C@@H](c3ccccc3)[C@@H](c3ccccc3)N2[C@@H](c2ccc(OCCOC(=O)[C@@H]3C[C@@H]4C(=O)N[C@@H](CCCC[N+](C)(C)C)C(=O)N4[C@@H]3c3ccc(O)cc3)cc2)[C@]12C(=O)Nc1ccccc12`, the composite z-score in experiment [1] is 1.46; in [2], 1.2; in experiment [3], 0.877; in experiment [4], 0.583; in experiment [5], 1.26; in [6], 1.51. Moreover, the composite z-score in experiment [8] was 1.18; in experiment [9], 0.494. Moreover, the z-score in [7] is -0.849; in [10] it was -2.95 (inactive).

`CCOC(=O)[C@H]1CC=C2CC1C(=O)N1CCC[C@@H]1[C@@H]2O[Si](C)(C)C(C)(C)C` (stereo not given in full): the composite z-score in experiment [1] is -0.0289; in experiment [2], -0.708; in experiment [3] it was -0.173; in [4], -0.162; in experiment [5], -0.878; in [6] it was -0.206. The values for the composite z-score in experiment [8] and in [9] were 0.449 and -0.502, respectively. The z-score is -0.158 in experiment [7] and 0.367 (inactive) in [10].

On to `COc1cc2c(cc1OC)CN(C(=O)[C@H]1[C@@H]3C(=O)O[C@@H](c4ccccc4)[C@@H](c4ccccc4)N3[C@@H](c3ccc(O)cc3)[C@]13C(=O)Nc1ccc(C#CC4=CCCCC4)cc13)CC2`, for which the composite z-score in experiment [1] is 2.11; in experiment [2], 1.19; in experiment [3], -0.0164; in experiment [4], 0.666; in experiment [5], 1.22; in experiment [6] it was 0.86. The composite z-score was 1.2 in experiment [8] and 1.12 in [9]. The results for the z-score in experiment [7] and in [10] were 0.0961 and -1.1 (inactive), respectively.
